Test results: the supplement of paper PMC10849652
Of roughly 7,900 targets only a part is listed; those with a hit were picked by preference. About 0.6% of all pairs of compound and target were hits. Unmarked numbers belong to inactive results.

Assays:
Test in all cases: log2 fold change, soluble protein after heating vs DMSO (PISA); higher = thermal stabilisation; K562 cells, 10 uM, 30 min; active = over 0.2 and 3.5 SD of the protein, either way, in both replicates (recomputed)
saracatinib = compound: CN1CCN(CCOc2cc(OC3CCOCC3)c3c(Nc4c(Cl)ccc5c4OCO5)ncnc3c2)CC1 [saracatinib]
Procedure, shortened: (§1)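 Soluble protein was quantified by TMTpro 16plex LC-MS/MS after channel sums were equalised. It was obtained as the supernatant after 21,000xg for 90 min from pooled aliquots of K562 cells (2×10^6 cells/mL, 10 μM compound, 30 min) heated for 3 min across 48°C-58°C and extracted in PBS with 0.5% NP-40 at 4°C. Thermal stability values are relative to control samples and come from duplicates. They are given as log2 fold changes.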

sotrastaurin = compound: CN1CCN(c2nc(C3=C(c4c[nH]c5ccccc45)C(=O)NC3=O)c3ccccc3n2)CC1 [sotrastaurin]
Procedure, shortened: as §1

alvocidib = compound: CN1CC[C@H](c2c(O)cc(O)c3c(=O)cc(-c4ccccc4Cl)oc23)[C@H](O)C1 [alvocidib]
Procedure, shortened: as §1

Tubastatin A = compound: CN1CCc2c(c3ccccc3n2Cc2ccc(C(=O)NO)cc2)C1 [Tubastatin A]
Procedure, shortened: as §1

[1] = compound: CNC(=O)C1=CC=CC=C1NC2=NC(=NC=C2Cl)NC3=C(C=C(C=C3)N4CCOCC4)OC
Procedure, shortened: as §1

defactinib = compound: CNC(=O)c1ccc(Nc2ncc(C(F)(F)F)c(NCc3nccnc3N(C)S(C)(=O)=O)n2)cc1 [defactinib]
Procedure, shortened: as §1

rucaparib = compound: CNCc1ccc(-c2[nH]c3cc(F)cc4c3c2CCNC4=O)cc1 [rucaparib]
Procedure, shortened: as §1

[2] = compound: CNc1nc(-c2ccc3c(N)n[nH]c3c2)cc(N2C[C@@H](C(=O)NC3CCCCC3)CC[C@H]2C)n1
Procedure, shortened: as §1

encorafenib = compound: COC(=O)N[C@@H](C)CNc1nccc(-c2cn(C(C)C)nc2-c2cc(Cl)cc(NS(C)(=O)=O)c2F)n1 [encorafenib]
Procedure, shortened: as §1

[3] = compound: COC(=O)[C@H](CCSC)NC(=O)C1=C(C=C(C=C1)NC[C@H](CS)N)C2=CC=CC=C2
Procedure, shortened: as §1

[4] = compound: COC1=CC=C(C=C1)CN2C=CC3=C2C=C(C=C3)C(=O)NO
Procedure, shortened: as §1

filanesib = compound: CON(C)C(=O)N1N=C(c2cc(F)ccc2F)S[C@@]1(CCCN)c1ccccc1 [filanesib]
Procedure, shortened: as §1

zotarolimus = compound: CO[C@H]1C[C@@H]2CC[C@@H](C)[C@@](O)(O2)C(=O)C(=O)N2CCCC[C@H]2C(=O)O[C@H]([C@H](C)C[C@@H]2CC[C@H](n3cnnn3)[C@H](OC)C2)CC(=O)[C@H](C)/C=C(\C)[C@@H](O)[C@@H](OC)C(=O)[C@H](C)C[C@H](C)/C=C/C=C/C=C/1C [zotarolimus]
Procedure, shortened: as §1

idasanutlin = compound: COc1cc(C(=O)O)ccc1NC(=O)[C@@H]1N[C@@H](CC(C)(C)C)[C@](C#N)(c2ccc(Cl)cc2F)[C@H]1c1cccc(Cl)c1F [idasanutlin]
Procedure, shortened: as §1

alisertib = compound: COc1cc(Nc2ncc3c(n2)-c2ccc(Cl)cc2C(c2c(F)cccc2OC)=NC3)ccc1C(=O)O [alisertib]
Procedure, shortened: as §1

[5] = compound: COc1cc2nc(-c3cc(F)ccc3O)nc(N[C@@H]3CNC[C@H]3C(C)(C)O)c2cc1OC
Procedure, shortened: as §1

gefitinib = compound: COc1cc2ncnc(Nc3ccc(F)c(Cl)c3)c2cc1OCCCN1CCOCC1 [gefitinib]
Procedure, shortened: as §1

[6] = compound: COc1cccc2cc(-c3nc([C@H]4CC[C@H](C(=O)O)CC4)n4ncnc(N)c34)[nH]c12
Procedure, shortened: as §1

lapatinib = compound: CS(=O)(=O)CCNCc1ccc(-c2ccc3ncnc(Nc4ccc(OCc5cccc(F)c5)c(Cl)c4)c3c2)o1 [lapatinib]
Procedure, shortened: as §1

pictilisib = compound: CS(=O)(=O)N1CCN(Cc2cc3nc(-c4cccc5[nH]ncc45)nc(N4CCOCC4)c3s2)CC1 [pictilisib]
Procedure, shortened: as §1

UniProt Q15057, sequence (Q15057 whole entry, looked up): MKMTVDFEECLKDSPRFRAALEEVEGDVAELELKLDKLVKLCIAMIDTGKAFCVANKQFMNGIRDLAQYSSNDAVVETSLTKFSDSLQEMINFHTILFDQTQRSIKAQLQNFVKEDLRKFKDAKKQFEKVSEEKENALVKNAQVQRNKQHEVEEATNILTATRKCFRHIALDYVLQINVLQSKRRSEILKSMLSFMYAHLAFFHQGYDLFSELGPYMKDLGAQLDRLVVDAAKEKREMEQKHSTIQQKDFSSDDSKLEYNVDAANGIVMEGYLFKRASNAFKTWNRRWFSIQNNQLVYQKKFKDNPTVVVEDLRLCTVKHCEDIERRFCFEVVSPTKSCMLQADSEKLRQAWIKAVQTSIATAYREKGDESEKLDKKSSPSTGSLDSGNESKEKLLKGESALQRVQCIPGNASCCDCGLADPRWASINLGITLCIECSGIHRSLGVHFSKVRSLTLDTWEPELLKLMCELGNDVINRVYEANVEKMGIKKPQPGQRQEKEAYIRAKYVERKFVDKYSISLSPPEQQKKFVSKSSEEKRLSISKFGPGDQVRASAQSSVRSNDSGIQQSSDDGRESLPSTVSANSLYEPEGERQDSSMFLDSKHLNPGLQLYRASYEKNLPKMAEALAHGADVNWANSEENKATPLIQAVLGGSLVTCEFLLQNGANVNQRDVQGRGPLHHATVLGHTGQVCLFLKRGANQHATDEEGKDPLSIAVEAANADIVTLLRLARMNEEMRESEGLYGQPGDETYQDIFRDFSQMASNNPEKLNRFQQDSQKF
UniProt P54707, sequence (P54707 whole entry, looked up): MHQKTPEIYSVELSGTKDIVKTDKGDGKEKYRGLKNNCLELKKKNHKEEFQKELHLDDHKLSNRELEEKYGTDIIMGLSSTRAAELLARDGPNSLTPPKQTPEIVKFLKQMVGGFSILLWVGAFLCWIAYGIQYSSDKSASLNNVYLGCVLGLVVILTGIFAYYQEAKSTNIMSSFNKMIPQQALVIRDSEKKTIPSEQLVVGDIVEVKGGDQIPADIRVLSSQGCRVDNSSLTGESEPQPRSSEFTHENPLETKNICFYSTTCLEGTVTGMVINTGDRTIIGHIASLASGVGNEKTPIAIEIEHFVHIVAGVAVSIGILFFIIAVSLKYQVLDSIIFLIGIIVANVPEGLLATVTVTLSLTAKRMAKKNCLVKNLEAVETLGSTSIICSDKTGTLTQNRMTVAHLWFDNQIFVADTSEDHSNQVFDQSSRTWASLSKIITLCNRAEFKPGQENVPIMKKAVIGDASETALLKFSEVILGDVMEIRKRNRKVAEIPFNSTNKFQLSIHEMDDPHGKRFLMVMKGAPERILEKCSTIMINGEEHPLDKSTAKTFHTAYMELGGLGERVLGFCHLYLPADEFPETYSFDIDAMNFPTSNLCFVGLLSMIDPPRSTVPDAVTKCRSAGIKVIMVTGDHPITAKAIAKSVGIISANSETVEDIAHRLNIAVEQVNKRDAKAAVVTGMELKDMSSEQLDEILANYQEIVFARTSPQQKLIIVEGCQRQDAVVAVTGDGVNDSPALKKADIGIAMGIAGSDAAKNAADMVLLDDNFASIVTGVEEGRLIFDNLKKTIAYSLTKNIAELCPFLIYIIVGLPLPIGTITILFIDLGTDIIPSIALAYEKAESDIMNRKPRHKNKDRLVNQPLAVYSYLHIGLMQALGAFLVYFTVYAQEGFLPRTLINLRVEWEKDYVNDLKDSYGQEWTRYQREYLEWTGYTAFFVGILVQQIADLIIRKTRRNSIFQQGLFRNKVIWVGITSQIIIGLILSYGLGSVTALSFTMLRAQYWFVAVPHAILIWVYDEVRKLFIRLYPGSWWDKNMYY
UniProt P55957, sequence (P55957 whole entry, looked up): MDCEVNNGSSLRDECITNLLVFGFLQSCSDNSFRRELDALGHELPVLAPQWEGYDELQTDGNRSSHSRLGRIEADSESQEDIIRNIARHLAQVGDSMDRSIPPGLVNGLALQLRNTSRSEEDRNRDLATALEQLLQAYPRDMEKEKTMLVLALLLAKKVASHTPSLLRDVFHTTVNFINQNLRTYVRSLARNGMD
UniProt O95573, sequence (O95573 whole entry, looked up): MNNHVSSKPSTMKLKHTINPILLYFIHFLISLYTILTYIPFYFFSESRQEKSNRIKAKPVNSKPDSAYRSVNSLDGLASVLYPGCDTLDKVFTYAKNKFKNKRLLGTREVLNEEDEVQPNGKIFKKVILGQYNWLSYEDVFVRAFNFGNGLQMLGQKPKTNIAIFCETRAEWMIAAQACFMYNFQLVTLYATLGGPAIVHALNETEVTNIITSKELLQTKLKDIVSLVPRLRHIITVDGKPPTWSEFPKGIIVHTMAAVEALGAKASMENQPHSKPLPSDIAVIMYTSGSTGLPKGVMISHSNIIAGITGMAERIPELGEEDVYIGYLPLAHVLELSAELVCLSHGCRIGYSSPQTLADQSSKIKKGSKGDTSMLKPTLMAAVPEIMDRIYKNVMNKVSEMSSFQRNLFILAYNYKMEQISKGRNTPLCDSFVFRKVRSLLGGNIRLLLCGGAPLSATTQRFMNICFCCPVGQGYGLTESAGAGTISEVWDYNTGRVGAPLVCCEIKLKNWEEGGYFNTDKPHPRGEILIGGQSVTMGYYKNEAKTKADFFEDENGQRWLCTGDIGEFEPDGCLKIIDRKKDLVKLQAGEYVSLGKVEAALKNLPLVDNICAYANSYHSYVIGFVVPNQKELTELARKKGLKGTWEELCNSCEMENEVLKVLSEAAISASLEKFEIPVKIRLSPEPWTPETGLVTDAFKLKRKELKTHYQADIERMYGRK
UniProt Q9BTE6, sequence (Q9BTE6 whole entry, looked up): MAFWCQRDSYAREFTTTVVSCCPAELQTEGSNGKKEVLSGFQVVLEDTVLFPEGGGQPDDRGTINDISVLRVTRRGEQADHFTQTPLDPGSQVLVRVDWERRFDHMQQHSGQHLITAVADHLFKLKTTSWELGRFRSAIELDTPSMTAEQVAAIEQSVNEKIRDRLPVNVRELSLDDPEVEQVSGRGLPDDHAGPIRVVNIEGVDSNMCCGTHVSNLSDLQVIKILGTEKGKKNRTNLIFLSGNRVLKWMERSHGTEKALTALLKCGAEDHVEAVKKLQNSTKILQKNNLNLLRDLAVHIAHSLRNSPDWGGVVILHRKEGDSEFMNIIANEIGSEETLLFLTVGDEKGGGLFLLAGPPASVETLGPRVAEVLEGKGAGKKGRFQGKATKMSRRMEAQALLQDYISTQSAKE
UniProt Q9NP58, sequence (Q9NP58 whole entry, looked up): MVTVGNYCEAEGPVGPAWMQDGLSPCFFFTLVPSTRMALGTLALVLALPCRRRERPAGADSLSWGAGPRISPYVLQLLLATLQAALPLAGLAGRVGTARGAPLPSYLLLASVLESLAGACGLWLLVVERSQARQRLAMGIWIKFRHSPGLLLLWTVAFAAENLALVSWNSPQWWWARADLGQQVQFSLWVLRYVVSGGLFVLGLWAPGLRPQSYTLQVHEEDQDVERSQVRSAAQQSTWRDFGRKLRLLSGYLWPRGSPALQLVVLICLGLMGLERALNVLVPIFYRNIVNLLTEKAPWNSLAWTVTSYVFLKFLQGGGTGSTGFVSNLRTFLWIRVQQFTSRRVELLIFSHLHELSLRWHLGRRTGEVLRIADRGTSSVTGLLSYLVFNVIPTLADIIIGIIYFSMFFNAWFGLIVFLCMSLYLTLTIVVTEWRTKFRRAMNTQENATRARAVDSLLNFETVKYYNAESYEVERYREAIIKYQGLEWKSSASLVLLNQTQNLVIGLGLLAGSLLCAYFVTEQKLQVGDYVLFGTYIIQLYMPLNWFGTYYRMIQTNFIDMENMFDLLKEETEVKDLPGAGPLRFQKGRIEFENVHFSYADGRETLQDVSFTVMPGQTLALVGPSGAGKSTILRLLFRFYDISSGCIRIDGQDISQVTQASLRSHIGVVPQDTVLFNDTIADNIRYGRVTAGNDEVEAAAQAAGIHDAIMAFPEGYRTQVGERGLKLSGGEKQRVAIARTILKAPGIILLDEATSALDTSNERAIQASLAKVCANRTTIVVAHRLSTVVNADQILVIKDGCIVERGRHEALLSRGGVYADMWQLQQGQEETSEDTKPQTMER
UniProt P42330, sequence (P42330 whole entry, looked up): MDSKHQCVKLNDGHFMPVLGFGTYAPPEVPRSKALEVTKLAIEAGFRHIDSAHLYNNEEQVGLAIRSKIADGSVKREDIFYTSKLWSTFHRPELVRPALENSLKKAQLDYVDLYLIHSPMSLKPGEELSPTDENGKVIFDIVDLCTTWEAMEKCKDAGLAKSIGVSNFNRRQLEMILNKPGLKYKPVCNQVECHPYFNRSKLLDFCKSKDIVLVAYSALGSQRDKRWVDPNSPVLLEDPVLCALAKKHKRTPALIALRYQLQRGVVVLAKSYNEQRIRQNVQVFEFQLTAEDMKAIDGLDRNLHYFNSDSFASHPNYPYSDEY
UniProt P08243, sequence (P08243 whole entry, looked up): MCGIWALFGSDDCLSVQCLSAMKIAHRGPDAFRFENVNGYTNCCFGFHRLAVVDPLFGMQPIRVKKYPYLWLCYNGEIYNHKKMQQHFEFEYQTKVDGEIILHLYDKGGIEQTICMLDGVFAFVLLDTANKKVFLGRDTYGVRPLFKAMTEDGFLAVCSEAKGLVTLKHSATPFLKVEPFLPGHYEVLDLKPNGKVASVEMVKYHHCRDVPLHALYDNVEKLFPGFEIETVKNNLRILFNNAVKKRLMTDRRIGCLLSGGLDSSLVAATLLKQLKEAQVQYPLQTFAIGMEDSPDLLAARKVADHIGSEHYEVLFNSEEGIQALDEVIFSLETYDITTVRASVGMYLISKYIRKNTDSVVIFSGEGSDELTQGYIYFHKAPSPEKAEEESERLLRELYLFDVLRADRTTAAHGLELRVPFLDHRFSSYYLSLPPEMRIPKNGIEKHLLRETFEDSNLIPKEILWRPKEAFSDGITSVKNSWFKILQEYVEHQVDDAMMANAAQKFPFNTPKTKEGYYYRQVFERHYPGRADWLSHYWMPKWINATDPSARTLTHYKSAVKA

Row | Target | log2 fold change (saracatinib) | log2 fold change (sotrastaurin) | log2 fold change (alvocidib) | log2 fold change (Tubastatin A) | log2 fold change [1] | log2 fold change (defactinib) | log2 fold change (rucaparib) | log2 fold change [2] | log2 fold change (encorafenib) | log2 fold change [3] | log2 fold change [4] | log2 fold change (filanesib) | log2 fold change (zotarolimus) | log2 fold change (idasanutlin) | log2 fold change (alisertib) | log2 fold change [5] | log2 fold change (gefitinib) | log2 fold change [6] | log2 fold change (lapatinib) | log2 fold change (pictilisib)
1 | ACTR1B (UniProt P42025) | 0.012 | -0.025 | -0.058 | -0.004 | 0 | -0.005 | -0.037 | -0.012 | -0.048 | -0.075 | 0.084 | 0.044 | -0.026 | -0.136 | -0.163 | 0.008 | 0.04 | 0.073 | -0.104 | 0.127
2 | ATP12A isoform 2 (UniProt P54707) | 0.011 | 0.031 | -0.026 | -0.019 | 0.002 | -0.072 | -0.027 | 0.023 | -0.015 | -0.005 | -0.034 | -0.015 | -0.015 | 0.016 | -0.008 | 0.071 | 0.032 | 0.043 | -0.074 | 0.1
3 | ACADVL isoform 3 (UniProt P49748) | 0.027 | 0.056 | -0.031 | -0.028 | -0.022 | -0.011 | -0.007 | 0.008 | -0.021 | -0.001 | 0 | -0.069 | 0.019 | -0.04 | -0.031 | -0.089 | -0.019 | 0.025 | -0.12 | 0.093
4 | ABCB6 (UniProt Q9NP58) | 0.073 | 0.01 | -0.064 | -0.017 | -0.013 | -0.031 | -0.034 | 0.003 | 0.055 | -0.017 | -0.007 | -0.077 | 0.055 | -0.137 | -0.069 | 0.058 | -0.011 | 0.024 | -0.005 | 0.06
5 | ACAP2 (UniProt Q15057) | -0.02 | -0.029 | -0.068 | 0.001 | 0.031 | -0.032 | -0.016 | -0.04 | 0.062 | -0.026 | -0.001 | 0.119 | 0.01 | -0.047 | 0.011 | 0.283 (active) | 0.02 | 0.014 | 0.015 | -0.059
6 | ATP11A (UniProt P98196) | 0.082 | 0.094 | 0.059 | 0.007 | -0.002 | -0.093 | 0.192 | 0.044 | 0.008 | 0.017 | -0.027 | 0.036 | 0.011 | 0.004 | 0.23 | 0.026 | 0.057 | 0.015 | -0.033 | 0.007
7 | ATAD3A isoform 2 (UniProt Q9NVI7) | 0.001 | -0.053 | 0.102 | 0.04 | -0.139 | 0.05 | 0.252 | -0.017 | 0.154 | -0.046 | -0.029 | -0.005 | -0.053 | 0.073 | -0.006 | -0.116 | -0.199 | 0.001 | -0.029 | -0.185
8 | ACSL3 (UniProt O95573) | 0 | -0.014 | -0.037 | -0.022 | -0.008 | -0.043 | -0.002 | 0.041 | 0.008 | -0.01 | 0.126 | -0.045 | 0.019 | -0.127 | 0.026 | 0.046 | 0.021 | 0.037 | 0 | 0.022
9 | BID isoform 2 (UniProt P55957) | 0.008 | 0.04 | -0.018 | 0.076 | -0.053 | -0.031 | 0.033 | -0.017 | -0.011 | -0.032 | 0.045 | 0.016 | 0.08 | 0.016 | -0.045 | -0.006 | 0 | 0.089 | 0.005 | 0.038
10 | AKR1C3 (UniProt P42330) | 0.05 | 0.093 | -0.054 | 0.044 | 0.188 | 0.222 | 0.061 | 0.424 | -0.081 | 0.007 | 0.87 (active) | -0.028 | 0.066 | -0.074 | -0.087 | -0.176 | 0.031 | -0.214 | -0.065 | 0.061
11 | B4GALNT1 (UniProt Q00973) | -0.143 | -0.07 | 0.177 | -0.057 | -0.021 | -0.182 | 0.017 | 0.025 | 0.144 | -0.425 | 0.023 | 0.092 | 0.081 | 0.093 | -0.063 | -0.045 | 0.119 | 0.112 | 0.097 | -0.045
12 | ASNS (UniProt P08243) | 0.041 | 0.016 | -0.013 | -0.002 | -0.036 | -0.018 | -0.017 | -0.015 | -0.009 | -0.001 | 0.027 | -0.073 | -0.002 | -0.021 | -0.027 | 0.02 | -0.032 | 0.034 | -0.017 | 0.019
13 | APH1A (UniProt Q96BI3) | 0.025 | 0.131 | 0.073 | 0.097 | -0.047 | -0.089 | 0.002 | -0.01 | 0 | -0.111 | 0.101 | -0.039 | -0.062 | 0.005 | -0.228 | -0.236 | 0.043 | 0.059 | 0.091 | 0.013
14 | ACADM isoform 2 (UniProt P11310) | 0.031 | 0.274 (active) | -0.006 | -0.03 | 0.019 | -0.016 | -0.024 | 0.083 | -0.016 | 0.004 | 0.039 | -0.036 | 0.014 | -0.039 | -0.055 | 0.039 | 0.017 | 0.046 | 0.001 | 0.029
15 | AARSD1 isoform 3 (UniProt Q9BTE6) | -0.009 | -0.113 | -0.016 | -0.336 (active) | 0.081 | -0.071 | -0.077 | -0.037 | 0.08 | 0.004 | -0.47 (active) | -0.013 | 0.012 | 0.076 | -0.067 | -0.012 | 0.083 | -0.081 | 0.045 | 0.029
16 | ATAD1 (UniProt Q8NBU5) | -0.044 | 0.029 | -0.007 | 0.008 | -0.032 | -0.029 | 0.018 | 0.136 | 0.017 | -0.042 | 0.009 | -0.045 | 0.087 | -0.046 | -0.037 | -0.014 | 0.003 | -0.029 | 0.007 | 0.012
